Assay results taken from PubChem BioAssay AID1159580 (chemical genetic matrix, 2015).
Several values for one entry are separate records, joined by “and”; a condition that tells them apart may be missing. Equal values may be shown once. Hit rate of the full screen: of about 5,500 compounds, about 2,000 (36%) were called active. Inconclusive results (about 18%) are left out. Rule as the data show it: active = normalized growth mostly below about 0.91 (no sharp cut-off); inconclusive = no clear call, values can overlap the other calls; inactive = mostly above about 0.92. The list shows a part of the results. Some structures have more than one record in an assay (separate samples or runs), and their calls can disagree.

Assay: chemical genetic growth profiling, strain panel (AID 1159580);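 also: tested at 20 µM; growth read once vehicle control cultures reached saturation at 30 °C; 1 = growth at the plate median or of vehicle wells; lower values mean less growth of the strain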
Conditions: S. cerevisiae deletion strains, growth OD

Measured: normalized growth

Cc1ccc(Cl)c(Nc2ccccc2C(=O)O)c1Cl
0.664 (active) and 0.986 (inactive): locus YJL095W, strain BCK1, stronger effect = lower value
0.879 (active) and 0.942 (inactive): locus YDR150W, strain NUM1, stronger effect = lower value
inactive: locus YAL013W, strain DEP1, stronger effect = lower value 0.938 | locus YAL021C, strain ccr4, stronger effect = lower value 0.917 | locus YAL040C, strain CLN3, stronger effect = lower value 0.916 | locus YBR021W, strain FUR4, stronger effect = lower value 0.954 | locus YCL061C, strain MRC1 (second series), stronger effect = lower value 0.965 | locus YDL035C, strain GPR1, stronger effect = lower value 0.939 | locus YDL074C, strain BRE1, stronger effect = lower value 0.799 | locus YDL101C, strain DUN1, stronger effect = lower value 0.957 | locus YDL185W, strain tfp1, stronger effect = lower value 0.953 | locus YDR069C, strain doa4, stronger effect = lower value 0.928 | locus YDR195W, strain ref2 1.11 | locus YDR363W, strain ESC2, stronger effect = lower value 0.985 | locus YER002W, strain NOP16, stronger effect = lower value 0.926 | locus YER167W, strain BCK2, stronger effect = lower value 0.905 | locus YFR010W, strain ubp6, stronger effect = lower value 0.931 | locus YGL078C, strain dbp3, stronger effect = lower value 0.969 | locus YGL240W, strain doc1, stronger effect = lower value 0.91 | locus YGL248W, strain PDE1, stronger effect = lower value 0.899 | locus YGR078C, strain PAC10, stronger effect = lower value 0.926 | locus YGR229C, strain SMI1, stronger effect = lower value 0.841 | locus YGR252W, strain gcn5, stronger effect = lower value 0.834 | locus YHR079C, strain IRE1, stronger effect = lower value 1.03 | locus YIL066C, strain RNR3, stronger effect = lower value 0.881 | locus YIL073C, strain SPO22, stronger effect = lower value 0.735 | locus YIL125W, strain kgd1, stronger effect = lower value 0.981 | locus YJL115W, strain asf1, stronger effect = lower value 0.934 | locus YJL187C, strain SWE1 (second series), stronger effect = lower value 0.897 | locus YJR043C, strain POL32, stronger effect = lower value 0.956
active: locus YAL026C, strain drs2, stronger effect = lower value 0.787 | locus YAL030W, strain snc1, stronger effect = lower value 0.876 | locus YBL061C, strain skt5, stronger effect = lower value 0.884 | locus YBR009C, strain hhf1, stronger effect = lower value 0.856 | locus YBR023C, strain chs3, stronger effect = lower value 0.852 | locus YBR171W, strain sec66, stronger effect = lower value 0.817 | locus YBR229C, strain ROT2, stronger effect = lower value 0.884 | locus YBR231C, strain swc5, stronger effect = lower value 0.885 | locus YBR279W, strain paf1, stronger effect = lower value 0.867 | locus YCL011C, strain gbp2, stronger effect = lower value 0.852 | locus YCL016C, strain dcc1, stronger effect = lower value 0.818 | locus YCL029C, strain bik1, stronger effect = lower value 0.887 | locus YCL061C, strain MRC1, stronger effect = lower value 0.891 | locus YCL069W, strain vba3, stronger effect = lower value 0.866 | locus YCR088W, strain abp1, stronger effect = lower value 0.876 | locus YDL005C, strain med2, stronger effect = lower value 0.895 | locus YDL040C, strain nat1, stronger effect = lower value 0.894 | locus YDL192W, strain arf1, stronger effect = lower value 0.824 | locus YDR001C, strain nth1, stronger effect = lower value 0.871 | locus YDR101C, strain arx1, stronger effect = lower value 0.906 | locus YDR137W, strain rgp1, stronger effect = lower value 0.455 | locus YDR159W, strain sac3, stronger effect = lower value 0.766 | locus YDR162C, strain NBP2, stronger effect = lower value 0.794 | locus YDR297W, strain sur2, stronger effect = lower value 0.908 | locus YDR318W, strain mcm21, stronger effect = lower value 0.83 | locus YDR334W, strain swr1, stronger effect = lower value 0.879 | locus YDR335W, strain msn5, stronger effect = lower value 0.896 | locus YDR388W, stronger effect = lower value 0.87 | locus YDR392W, strain spt3, stronger effect = lower value 0.188 | locus YDR502C, strain sam2, stronger effect = lower value 0.835 | locus YEL003W, strain gim4, stronger effect = lower value 0.904 | locus YEL037C, strain rad23, stronger effect = lower value 0.901 | locus YEL061C, strain CIN8 (second series), stronger effect = lower value 0.885 | locus YEL061C, strain CIN8, stronger effect = lower value 0.888 | locus YER015W, strain faa2, stronger effect = lower value 0.926 | locus YER016W, strain bim1, stronger effect = lower value 0.91 | locus YER110C, stronger effect = lower value 0.866 | locus YER111C, strain swi4, stronger effect = lower value 0.876 | locus YER155C, strain BEM2 (second series), stronger effect = lower value 0.644 | locus YER155C, strain BEM2, stronger effect = lower value 0.839 | locus YGL086W, strain mad1, stronger effect = lower value 0.905 | locus YGL167C, strain pmr1, stronger effect = lower value 0.829 | locus YGL173C, strain kem1, stronger effect = lower value 0.85 | locus YGL227W, strain vid30, stronger effect = lower value 0.906 | locus YGL253W, strain hxk2, stronger effect = lower value 0.81 | locus YGR135W, strain pre9, stronger effect = lower value 0.795 | locus YHR013C, strain ard1, stronger effect = lower value 0.793 | locus YHR027C, strain rpn1, stronger effect = lower value 0.903 | locus YHR079C, strain IRE1 (second series), stronger effect = lower value 0.876 | locus YHR094C, strain hxt1, stronger effect = lower value 0.869 | locus YHR129C, strain ARP1, stronger effect = lower value 0.91 | locus YHR142W, strain chs7, stronger effect = lower value 0.737 | locus YHR200W, strain rpn10, stronger effect = lower value 0.882 | locus YIR030C, strain dcg1, stronger effect = lower value 0.868 | locus YJL092W, strain hpr5, stronger effect = lower value 0.872 | locus YJL095W, strain BCK1 (second series), stronger effect = lower value 0.822 | locus YJL129C, strain trk1, stronger effect = lower value 0.644 | locus YJL134W, strain LCB3, stronger effect = lower value 0.906 | locus YJL154C, strain vps35, stronger effect = lower value 0.891 | locus YJL164C, strain tpk1, stronger effect = lower value 0.866 | locus YJL166W, strain qcr8, stronger effect = lower value 0.864 | locus YJL168C, strain set2, stronger effect = lower value 0.892 | locus YJL187C, strain SWE1, stronger effect = lower value 0.891
0.901 (active) and 0.983 (inactive): locus YHR030C, strain SLT2, stronger effect = lower value
